# Source: PubChem BioAssay
# Most compounds without a hit are left out; they make up all but 3.9% or so of the library.
# GDH-TPI inh: GDH-TPI coupling enzyme inhibitors, primary screen, artefact control for M. tuberculosis FBA inhibitor project, biochemical, absorbance, full deck. actives 1.2% (n = 360,000). GDH-TPI coupled enzyme counterscreen, NADH absorbance. inhibition, % at 4.8 µM; in the data active = inhibition above about 30%;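 also: 0% = DMSO wells and 100% = wells lacking the enzyme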
# Mtb FBA inh: Mtb FBA enzyme inhibitors, primary screen, biochemical, fluorescence, strain H37Rv | actives 2.3% (n = 360,000) | inhibition, % at 1 µM | purified M. tuberculosis FBA, fluorescence read-out | Fructose-bisphosphate aldolase (Mycobacterium tuberculosis (strain ATCC 25618 / H37Rv)), …; in the data active = inhibition above about 27%;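 also: 0% = vehicle and 100% = reference inhibitor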
# Target sequence (P9WQA3 whole entry, looked up): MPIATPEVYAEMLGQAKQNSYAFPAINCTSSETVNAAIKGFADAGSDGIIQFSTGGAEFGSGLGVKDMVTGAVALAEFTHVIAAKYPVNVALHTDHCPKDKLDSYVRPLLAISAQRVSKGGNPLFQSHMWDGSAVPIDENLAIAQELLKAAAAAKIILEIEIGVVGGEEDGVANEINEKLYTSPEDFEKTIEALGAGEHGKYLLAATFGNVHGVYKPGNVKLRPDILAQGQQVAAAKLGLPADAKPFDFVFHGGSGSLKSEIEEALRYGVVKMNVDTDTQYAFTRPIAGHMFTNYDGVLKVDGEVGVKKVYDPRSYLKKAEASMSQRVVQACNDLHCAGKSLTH
# SARS 3CLpro inh: SARS-CoV 3CLpro protease inhibitors, primary screen, biochemical, quenched FRET; recombinant SARS-CoV 3CLpro, quenched FRET peptide cleavage; inhibition, % at 6 µM; actives 0.14% (n = 290,000); Replicase polyprotein 1ab (Severe acute respiratory syndrome coronavirus), P0C6X7; in the data active = inhibition above about 12%
# Vc quorum ag: inducers of Vibrio cholerae quorum light production without autoinducers, primary screen, BH1578 luxS cqsA deficient, single point | V. cholerae BH1578 lux reporter, luminescence, 6 h | activation, % at 18.7 µM | actives 0.16% (n = 350,000); in the data active = activation mostly above about 9.7%, no sharp cut-off
# PrPC surface inh: inhibitors of human cell surface prion protein PrPC, primary screen, cell-based, TR-FRET; TR-FRET read-out; actives 0.43% (n = 370,000); inhibition, % at 13.8 µM; Major prion protein (Homo sapiens), P04156; in the data active = inhibition above about 24%; also: 0% = median of the test wells and 100% = reference compound wells
# * = called active by the depositor; i = inactive; x = not tested or not shown; + = active, no number.
SMILES,GDH-TPI inh,Mtb FBA inh,SARS 3CLpro inh,Vc quorum ag,PrPC surface inh
CCC1CCc2c(sc3ncnc(N4CCOCC4)c23)C1 (stereo not drawn),-3,120*,2,i,0
CCNC(=S)N(Cc1ccc2c(c1)OCO2)C1CC(=O)N(c2ccc(F)cc2)C1=O (stereo not drawn),3,0,6,5,3
CCCCNS(=O)(=O)c1ccc2nc(-c3cccnc3)cc(C(=O)NCCOC)c2c1,32*,1,1,-1,-3
COc1ccc(C(CNC(=O)c2cc3ccccc3cc2OC)N2CCCC2)cc1 (stereo not drawn),34*,6,-2,i,5
CCOc1cc(C2Nc3ccccc3C(=O)N2c2ccccc2OC)ccc1O (stereo not drawn),8,24,8,i,-7
c1ccc(-c2cn3c(n2)SCC3)cc1,-1,1,-1,-4,5
O=C(CCn1ccnc1)Nc1cc(Cl)ccc1O,5,1,-1,0,-3
CN1CCN(c2ccc([N+](=O)[O-])c3no[n+]([O-])c23)CC1,-2,-10,-38,3,3
N#CC(C(=S)Nc1ccccc1)c1nc2ccccc2[nH]1 (stereo not drawn),62*,-1,5,0,-5
CCCCCc1cccc2[nH]cc(-c3ccccc3)c12,x,x,x,x,-6
CN(C)c1ccc(C(=O)Nc2nnc(-c3ccc(Cl)cc3)o2)cc1,35*,5,2,4,6
CCNc1nc(N)c(C(=C(C#N)C#N)c2ccccc2)s1,23,167*,4,-1,-2
O=C(CN1C(=O)S/C(=C\c2ccccc2Cl)C1=O)NCCCn1ccnc1,35*,3,3,0,-5
NC(=O)NC(CC(=O)NCc1ccc2c(c1)OCO2)c1ccccc1Cl (stereo not drawn),2,4,6,-4,-12
N#Cc1cn(CC(=O)NCC2CCCO2)c2ccccc12 (stereo not drawn),1,-2,-3,i,-3
CCOC(=O)c1ccc(-c2ccc3ncnc(NCc4csc(C)n4)c3c2)o1,37*,+,x,0,-12
N#Cc1nc(-c2cccs2)oc1NCCN1CCOCC1,32*,195*,4,4,-6
Cn1cccc1/C=C1\SC(=S)N(NC(=O)c2ccccc2O)C1=O,33*,-39,-2,0,-8
CCOc1cc(/C=N/Nc2nc(N3CCCC3)nc(N3CCCC3)n2)ccc1O,36*,1,0,i,4
CC(CNC(=O)[C@@H](Cc1ccccc1)NC(=O)[C@H]1O[C@@H](n2cnc3c(=O)[nH]c(N)nc32)[C@H](O)[C@@H]1O)c1ccccc1 (stereo partly drawn),x,x,x,x,-7
c1ccc(CCNc2nc(-c3ccccn3)nc3ccccc23)cc1,19,11,4,0,10
CCOC(=O)c1cc2c(=O)n3ccccc3nc2n(Cc2ccco2)c1=NC(=O)c1ccccc1OCC,10,173*,-3,0,-15
CC1(C)SC(=S)N(/N=C/c2ccc(O)cc2)C1N(O)C(=O)Nc1ccc([N+](=O)[O-])cc1 (stereo not drawn),35*,-1,7,i,-4
O=C(Nc1ccc(F)cc1)C(CCc1ccccc1)N1CCN(c2ccncc2)CC1 (stereo not drawn),x,x,x,x,-10
CN1CCN(C(=S)c2ccc(-c3cccc([N+](=O)[O-])c3)o2)CC1,14,-3,0,0,-22
SMILES,GDH-TPI inh,Mtb FBA inh,SARS 3CLpro inh,Vc quorum ag,PrPC surface inh
Cc1oc2cc3oc(=O)c(CC(=O)NCC(=O)N[C@@H](C(=O)O)c4ccccc4)c(C)c3cc2c1C,15,7,5,0,-3
COc1ccc(OCC(=O)Nc2cc(S(=O)(=O)N3CCCC3)ccc2Cl)cc1,6,9,x,i,0
Cc1ccc(C2=NN3C(=O)c4ccccc4C3C2)cc1 (stereo not drawn),12,4,0,-1,-16
COc1ccc([C@H]2CC(=O)C=C(c3ccc4ncccc4c3)C2)cc1OC,15,-1,x,-1,-26
COc1ccc(/C=N/Nc2cc(C)nc(-n3nc(C)cc3C)n2)c(OC)c1,37*,0,-1,3,10
COCCCNC(=O)C1CCN(S(=O)(=O)c2c(C)noc2/C=C\c2ccc(OC)cc2)CC1,39*,-1,10,0,-5
CCc1cc(=O)oc2cc(OCC(=O)NCCCN3CCCC3=O)c(Cl)cc12,7,8,-2,i,4
Cc1cccn2cc(-c3c[nH]c4ccccc34)nc12,4,195*,-3,0,4
CN(C)c1ccc(-c2nc3ccccc3n2C)cc1,18,+,-2,i,1
CC(C)(C)C(=O)N1Cc2cc(-c3ccccc3)ccc2-n2nncc2C1,x,1,x,x,6
CCn1c(SCC(=O)NN=Cc2c[nH]c3ccccc23)nc2ccccc21,x,x,x,x,6
CCC(=O)Nc1ccc(S(=O)(=O)NCc2ccco2)cc1,-9,0,2,-1,8
O=C(NNC(=S)Nc1ccc(Br)cc1)c1cccnc1,17,-1,1,i,-1
Cc1c(O)c(CN2CCCC2)cc2c3c(c(=O)oc12)CCC3,15,198*,1,0,-7
CC(=O)Nc1ccc2[nH]c3ccccc3c2c1,17,1,-4,i,-1
O=[N+]([O-])c1ccccc1C(=Nc1ccccc1)c1c(O)cc(O)cc1O,32*,0,x,i,-6
COc1ccccc1-c1cccc2c3c([nH]c12)[C@@H]1C[C@H]2[C@@H](CN1CC3)[C@H](C)ON2C,x,x,x,x,-8
COc1nccnc1NS(=O)(=O)c1ccc(N=Cc2c(C)[nH]n(-c3ccc(C)c(C)c3)c2=O)cc1,32*,-1,0,i,-1
Cc1cc(NS(=O)(=O)c2ccc(NC(=O)CSc3nnc(-c4cccnc4)n3-c3ccccc3)cc2)nc(C)n1,x,x,x,x,5
CC(/C=C1\SC(=S)N(CCCC(=O)Nc2ccc(C(=O)O)c(O)c2)C1=O)=C\c1ccccc1,x,x,9,x,x
Nc1ccc(-c2cn3cccnc3n2)cc1,38*,8,-5,0,-3
COc1cc2cc(C(=O)N3CC(COS(C)(=O)=O)c4ccc(O)cc43)[nH]c2c(OC)c1OC (stereo not drawn),39*,-1,x,-6,x
Cn1c(-c2ccc[nH]c2=O)nc2cc(Cl)ccc21,2,137*,2,2,-4
c1ccc(C(c2nnnn2C2CCCCC2)N2CCc3ccccc3C2)nc1 (stereo not drawn),2,69*,-4,i,x
